Screening data from PubChem.
PfHsp40 yeast = rescue of PfHsp40-mediated yeast toxicity. AID 504582. growth rescue, % at 12.5 µM. 340,000 tested, 0.68% active. S. cerevisiae expressing PfHsp40, growth rescue, ATP luminescence; in the data active = growth rescue above about 28%, passing the limit was not always enough;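 also: yeast W303a lacking pdr1 and pdr3 grown in galactose medium; growth measured after three days at 30 °C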
ugtP null kill = growth inhibition of S. aureus ugtP deletion strain; S. aureus RN4220 ugtP deletion, OD600 growth, 16 h; growth inhibition, % (test concentration not listed); 330,000 tested, 0.54% active; in the data active = growth inhibition above about 68%;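 also: plate controls were untreated wells for no effect and antibiotic for full effect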
VHR inh abs = blocks human VHR1 dual specificity phosphatase | P51452 | recombinant VHR phosphatase, pNPP absorbance | inhibition, % at 13.3 µM | 290,000 tested, 0.52% active | AID 1654; in the data active = inhibition above about 50%
Target sequence (P51452 whole entry, looked up): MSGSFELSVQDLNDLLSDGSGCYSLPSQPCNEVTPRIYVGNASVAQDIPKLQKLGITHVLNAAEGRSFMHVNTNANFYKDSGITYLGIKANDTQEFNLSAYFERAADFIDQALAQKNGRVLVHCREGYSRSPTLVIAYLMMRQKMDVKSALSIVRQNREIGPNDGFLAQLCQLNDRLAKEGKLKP
PrPC surface inh = reduces human prion protein on the cell surface; P04156; cell surface PrPC, TR-FRET read-out; inhibition, % at 13.8 µM; 370,000 tested, 0.43% active; AID 720596; in the data active = inhibition above about 24%; also: 0% = median of the test wells and 100% = reference compound wells
RN4220 kill = kills Staphylococcus aureus RN4220; S. aureus RN4220 growth, OD600, 16 h; inhibition, % (test concentration not listed); 330,000 tested, 0.33% active; AID 1259311; in the data active = inhibition above about 85%;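 also: plate controls were untreated cells for no effect and reference antibiotic for full effect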
* = called active by the depositor; . = no result given. Only some compounds are listed: those with a hit (about 1.8% of all), similar ones and a draw of the others.

SMILES	PfHsp40 yeast	ugtP null kill	VHR inh abs	PrPC surface inh	RN4220 kill
CC(C)CCNC(=O)C(c1ccco1)N(Cc1ccccc1)C(=O)c1snc(C(N)=O)c1N (centres undefined)	0.7	5.3	33.4	1.0	11.8
COC(=O)CC1=C(C(=O)OC)C2(C(=O)Nc3c(C)cccc32)C(C#N)=C(N)O1 (centres undefined)	-0.2	94.5*	-11.9	-15.0	97.3*
C=C(Br)CN1C(Cc2ccccc2)C(O)[C@@]23C=CC(CC2S1(=O)=O)O3 (some centres undefined)	.	6.2	.	.	10.3
COc1ccc(NC(=O)Cn2nnc(-c3ccccc3NC(=O)c3cccs3)n2)cc1	64.7*	-2.7	21.9	9.7	3.7
CCn1c(SCC(=O)N(C)c2ccccc2)nc2c([nH]c3ccccc32)c1=O	-0.8	-0.9	53.4*	1.3	5.4
c1coc(-c2nc(-c3ccco3)c(-c3ccco3)nc2-c2ccco2)c1	0.5	15.2	50.6*	-10.9	9.1
O=C(COC(=O)c1ccccc1C(F)(F)F)NC(=O)NCc1ccco1	0.0	6.5	.	-5.3	5.9
O=C(Nc1cc(S(=O)(=O)N2CCOCC2)ccc1Cl)C(=O)c1c(-c2ccccc2)cc2ccccn12	66.4*	-10.4	30.3	3.9	10.2
Cc1ccccc1NC(=O)CSC(N)=O	1.1	7.2	-3.7	-0.2	-3.0
Oc1ccc(Cl)c2cccnc12	-1.1	98.2*	.	-3.4	97.1*
COc1cc(C=O)ccc1OCCOCCOc1ccc(Cl)cc1	-1.0	5.3	2.5	-1.8	0.9
CCC(=NNC(=O)c1ccccc1O)c1c(C)[nH]n(-c2ccccc2)c1=O	.	97.9*	.	.	92.5*
c1ccc(C2OC3c4cccc5cccc(c45)C3N2c2ccccc2)cc1 (centres undefined)	1.1	84.4*	9.4	-22.7	-6.0
O=C(Cn1sc2ccccc2c1=O)Nc1ccccc1	.	.	.	0.3	.
FC(F)(F)c1ccc(CN2CC3C(c4ccc(Cl)nc4)C4(c5ccccc5)CC3(C4)C2c2ccccc2)cc1 (centres undefined)	.	0.5	.	.	-2.7
C[n+]1c2n(c3ccccc31)N=C(c1ccc(-c3ccccc3)cc1)CS2	-0.2	100.8*	10.3	11.4	99.9*
Oc1ccc(O)c2c1C1(Cl)C(Cl)=C(Cl)C2(Cl)C1(Cl)Cl	82.7*	77.6	.	4.8	50.1
Cc1onc(-c2ccccc2)c1C(=O)Nc1nnc(C(C)C)s1	-1.0	2.4	14.4	8.6	10.4
CC1CCCCN1S(=O)(=O)c1ccc(C(=O)Nc2ccccc2-c2nc3ccccc3[nH]2)cc1 (centres undefined)	0.9	-35.9	22.7	3.1	7.9
COC(=O)c1[nH]c2cccc(OC)c2c1NC(=O)CN1CCOCC1	51.6*	-8.1	11.3	2.3	-9.1
CCC(C)C(C(=O)N1CCNCC1)n1cc(CCCCN)nn1 (centres undefined)	.	-2.1	.	.	5.2
O=C1CCN(CCc2ccccc2)CCN1C(CSc1ccccc1)c1ccccc1 (centres undefined)	.	0.9	.	.	3.5
COc1ccc(NCc2nc3ccccc3n2CCOc2ccccc2)cc1	1.0	-14.2	17.1	14.2	15.9
C#CCN1C(=O)C2(C(C#N)=C(N)OC(C)=C2C(=O)OCc2ccccc2)c2ccccc21 (centres undefined)	-0.2	-3.7	18.9	-10.2	39.2
O=C1COc2ccc(S(=O)(=O)N3CCN(c4cccc(Cl)c4)CC3)cc2N1	53.4*	3.7	-7.2	-1.5	0.8
SMILES	PfHsp40 yeast	ugtP null kill	VHR inh abs	PrPC surface inh	RN4220 kill
Cc1ccc(C(=O)N/C(=C\c2ccc(-c3cccc([N+](=O)[O-])c3)o2)C(=O)NCCCN(C)C)cc1	-0.2	-3.5	53.9*	-19.4	-3.0
O=C(Nc1ccc(Cl)cn1)c1cccc(S(=O)(=O)N2CCCCC2)c1	70.4*	-1.2	11.8	1.2	2.9
CC(=O)N1CCc2cc(Br)cc(S(=O)(=O)N3CCN(c4ccccn4)CC3)c21	0.4	7.0	28.4	-0.3	1.7
Cc1c(Cl)c(C(F)F)nn1CC(=O)NC1C(=O)N2C(C(=O)O)=C(CSc3nnnn3C)CSC12 (centres undefined)	0.5	97.3*	-10.7	-5.8	100.4*
COc1ccc(CCNC(=O)c2c(O)c3ccccc3[nH]c2=O)cc1	-0.7	9.6	58.2*	1.8	-0.8
CCc1cc(=O)oc2c(C)c(OCC(=O)NCCCN3CCOCC3)ccc12	-2.0	14.3	60.8	0.7	6.3
Cc1oc(-c2ccccc2Cl)nc1CS(=O)CC(=O)NCCCN1CC(C)CC(C)C1 (centres undefined)	0.4	.	52.5*	13.9	.
CCOc1ccccc1NC(=O)CC1Nc2ccccc2NC1=O (centres undefined)	1.6	-13.1	-20.2	7.5	9.0
CNC1=C(N(C(C)=O)c2ccc(Br)cc2)C(=O)c2ccccc2C1=O	76.8*	13.3	39.0	-22.3	24.1
Cc1nc2ccc(C(=O)NN=Cc3ccccc3O)cc2[nH]1	.	-2.2	.	.	-0.3
O=C(NC(=S)Nc1ccc(-c2ccccc2)cc1)c1ccccc1	0.7	7.1	.	0.1	-10.8
NNC(=O)c1sccc1OCc1ccc(F)cc1	0.5	8.8	54.7*	3.6	4.1
CCn1cc(C(=O)O)c(=O)c2cc(F)c(N3CCN(S(=O)(=O)c4ccc(NC(=O)OC)cc4)CC3)cc21	1.2	99.8*	-1.0	-5.8	97.1*
Cc1ccc(CNC(=O)c2ccc(Cn3nc(C)c(Cl)c3C)o2)cc1	153.5*	-16.5	25.0	0.3	-0.6
COCc1cccc(C2=CC(=O)CC(c3ccc(OC)cc3)C2)c1 (centres undefined)	.	5.8	.	.	8.2
Cn1cc(C(=O)OCC(=O)NC2(C#N)CCCC2)c2ccccc21	65.7*	1.2	.	-4.0	5.0
CCn1cc(C(=O)OCC(=O)c2ccc(Cl)cc2)c(=O)c2ccc(C)nc21	3.5	6.6	-0.6	-8.4	11.7
COc1ccc(Nc2nc(-c3sc(C)nc3C)cs2)cc1	10.9	-6.6	8.8	10.3	-3.2
COc1ccc(C2=Nn3c(nnc3-c3cccnc3)SC2)cc1	0.9	2.1	22.2	4.6	6.3
Cc1c(C(C)CC(C)O)oc(=O)c2c1Oc1c(C)c(C(C)CC(C)O)oc(=O)c1C2 (centres undefined)	.	2.6	.	.	5.0
CCc1ccc(-c2csc(-c3c[nH]c4ccccc34)n2)cc1	-1.1	85.4*	-10.5	2.7	-2.2
COc1ccc(C=NNC(=O)CCN2CCN(c3ccccc3)CC2)cc1OC	.	14.0	.	.	0.1
CN(C)c1ccc(C=NNC(=O)c2ccc3c(c2)OCCO3)cc1	.	10.4	.	.	-0.2
O=C(N/N=C/c1cccc(F)c1)c1c(O)c2ccccc2[nH]c1=O	-0.9	.	-2.5	-2.8	.
Cc1ccc(-c2[nH]ncc2C=Nn2c(COc3ccccc3)nc3ccccc3c2=O)cc1	.	-4.4	.	.	6.1
